Compounds without any hit were thinned out: in the full panel of roughly 79,000, 15% have a hit. Activity calls are given as the source filed them. Rule as the data show it: active = growth inhibition above about 70%; inactive = the rest.
What was measured:
[1] = NCI Yeast Anticancer Drug Screen. Data for the rad52 strain (AID 147);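 also: 0% = growth of vehicle-treated control cultures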; details: S. cerevisiae rad52 mutant growth inhibition, active compounds read high
In short: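 Yeast strain carrying a DNA damage repair alteration was exposed to test compounds. Growth inhibition was measured relative to vehicle-treated controls.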

[2] = NCI Yeast Anticancer Drug Screen. Data for the wt1 strain (AID 149);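 also: 0% = growth of vehicle-treated wt1 cultures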; details: S. cerevisiae wt1 strain (SPY 50644) growth inhibition, active compounds read high
In short: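 Measured: growth of wt1 yeast under compound versus vehicle treatment, reported as inhibition.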

[3] = NCI Yeast Anticancer Drug Screen. Data for the rad50EPP+ strain (AID 151);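 also: 0% = growth of vehicle-treated control cultures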; details: S. cerevisiae rad50 mutant strain, active compounds read high
In short: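 Yeast strain carrying rad50 alteration (rad50EPP+) exposed to compounds; growth inhibition measured relative to vehicle-treated controls.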

[4] = NCI Yeast Anticancer Drug Screen. Data for the mgt1 strain (AID 153); details: S. cerevisiae mgt1 mutant growth inhibition, active compounds read high
In short: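 Yeast mgt1 strain (DNA repair/cell-cycle alteration panel) exposed to compounds; growth inhibition measured relative to vehicle-treated controls.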

[5] = NCI Yeast Anticancer Drug Screen. Data for the rad50 strain (AID 155);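 also: 0% = growth of vehicle-only cultures of the same strain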; details: S. cerevisiae rad50 strain growth inhibition, active compounds read high
In short: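 Growth of the mutant yeast was measured after compound exposure and referenced to vehicle-treated cultures.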

[6] = NCI Yeast Anticancer Drug Screen. Data for the mec2-1 strain (AID 157); details: S. cerevisiae mec2-1 strain, active compounds read high
In short: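 mec2-1 yeast strain, carrying an alteration in DNA damage repair or cell cycle control, was exposed to compounds; growth inhibition was measured relative to vehicle-treated controls.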

[7] = NCI Yeast Anticancer Drug Screen. Data for the rad14 strain (AID 159);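 also: 0% = growth of vehicle-treated control cultures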; details: S. cerevisiae rad14 strain growth inhibition, active compounds read high
In short: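 Here, inhibition of yeast growth was measured after compound exposure, using a strain with a genetic defect in DNA damage repair and vehicle-treated cultures as the reference.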

[8] = NCI Yeast Anticancer Drug Screen. Data for the sgs1 mgt1 strain (AID 161);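 also: 0% = growth of cultures given vehicle only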; details: S. cerevisiae sgs1 mgt1 strain, active compounds read high
In short: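 Growth of a repair-deficient yeast mutant was monitored after compound treatment and expressed as inhibition relative to vehicle-treated cultures.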

[9] = NCI Yeast Anticancer Drug Screen. Data for the CLN2oe strain (AID 163);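 also: 0% = growth of vehicle-only control cultures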; details: S. cerevisiae CLN2oe strain, active compounds read high
In short: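 Yeast cells carrying a defined cell-cycle control alteration were exposed to test compounds. Growth inhibition was scored against vehicle-treated control cultures.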

[10] = NCI Yeast Anticancer Drug Screen. Data for the cln2 rad14 strain (AID 165);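 also: 0% = growth equal to vehicle treated cultures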; details: S. cerevisiae cln2 rad14 strain, active compounds read high
In short: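 Yeast carrying cln2 and rad14 alterations (cell cycle control and DNA damage repair) were exposed to compounds. Growth inhibition was measured against vehicle-treated controls.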

[11] = NCI Yeast Anticancer Drug Screen. Data for the bub3 strain (AID 167); details: S. cerevisiae bub3 mutant strain, active compounds read high
In short: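 Whole-cell yeast assay. The mutant strain was incubated with compounds, and growth inhibition was determined by comparison with vehicle-treated cells.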

[12] = NCI Yeast Anticancer Drug Screen. Data for the wt2 strain (AID 169);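 also: 0% = growth of vehicle-treated yeast cultures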; details: S. cerevisiae wt2 strain growth inhibition, active compounds read high
In short: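 Yeast cells were exposed to test compounds, and growth inhibition was measured relative to vehicle-treated controls.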

[13] = NCI Yeast Anticancer Drug Screen. Data for the mlh1 strain (AID 171);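 also: 0% = growth of vehicle-treated control cultures of the same strain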; details: S. cerevisiae mlh1 strain growth inhibition, active compounds read high
In short: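 Yeast carrying a defined genetic alteration in DNA damage repair or cell cycle control were exposed to test compounds. Growth inhibition was measured relative to vehicle-treated controls.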

[14] = NCI Yeast Anticancer Drug Screen. Data for the sgs1 strain (AID 173);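 also: 0% = growth of vehicle-only control cultures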; details: S. cerevisiae sgs1 mutant, active compounds read high
In short: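 Yeast mutant strains carrying defined defects in DNA damage repair or cell cycle control were exposed to test compounds. Growth inhibition was scored against vehicle-treated controls.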

[15] = NCI Yeast Anticancer Drug Screen. Data for the mlh1 rad18 strain (AID 175); details: S. cerevisiae mlh1 rad18 strain growth inhibition, active compounds read high
In short: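 Growth inhibition of the yeast strain was measured after compound exposure and expressed relative to vehicle-treated controls. The strain carries defined defects in DNA damage repair.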

[16] = NCI Yeast Anticancer Drug Screen. Data for the rad18 strain (AID 177); details: S. cerevisiae rad18 mutant growth inhibition, active compounds read high
In short: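 Yeast carrying a defined DNA damage repair alteration were exposed to compounds. Growth inhibition was expressed relative to vehicle-treated controls.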

[17] = at 5.0 µM (retest, dose inferred, filed as 0.5)
[18] = at 50.0 µM (retest, dose inferred, filed as 5.0)

Measured: growth inhibition

CCN(CC)CC[n+]1ccc2c(C)c3[nH]c4ccc(O)cc4c3c(C)c2c1
inactive: [1]; at 1.2 µM 13% | [1]; at 3.7 µM 41% | [1]; at 11.0 µM 67% | [2]; at 1.2 µM 0% | [2]; at 3.7 µM -1% | [2]; at 11.0 µM 3% | [2]; at 33.0 µM 4% | [2]; at 100.0 µM 8% | [3]; at 1.2 µM 4% | [3]; at 3.7 µM 16% | [3]; at 11.0 µM 46% | [4]; at 1.2 µM 0% | [4]; at 3.7 µM -1% | [4]; at 11.0 µM 0% | [4]; at 33.0 µM 3% | [4]; at 100.0 µM 8% | [5]; at 1.2 µM 13% | [5]; at 3.7 µM 42% | [5]; [17] 36% | [6]; at 1.2 µM -2% | [6]; at 3.7 µM -13% | [6]; [17] 9% | [6]; at 11.0 µM 9% | [6]; at 33.0 µM 8% | [6]; [18] 4% | [6]; at 50.0 µM -11.9% | [6]; at 100.0 µM 43% | [7]; at 1.2 µM -3% | [7]; at 3.7 µM -5% | [7]; at 11.0 µM 3% | [7]; at 33.0 µM 3% | [7]; at 100.0 µM 60% | [8]; [17] 4% | [8]; [18] 13% | [8]; at 50.0 µM 1.5% | [9]; at 1.2 µM -8% | [9]; at 3.7 µM -4% | [9]; at 11.0 µM -8% | [9]; at 33.0 µM -8% | [9]; at 100.0 µM 16% | [10]; [17] -2% | [10]; [18] 18% | [10]; at 50.0 µM -21.6% | [11]; at 1.2 µM -10% | [11]; at 3.7 µM 3% | [11]; [17] 8% | [11]; at 11.0 µM -5% | [11]; at 33.0 µM -7% | [11]; [18] 6% | [11]; at 50.0 µM -14.8% | [11]; at 100.0 µM 2% | [12]; at 1.2 µM 0% | [12]; at 3.7 µM 0% | [12]; at 11.0 µM -1% | [12]; at 33.0 µM 2% | [12]; at 100.0 µM 26% | [13]; at 1.2 µM -4% | [13]; at 3.7 µM 3% | [13]; at 11.0 µM 1% | [13]; at 33.0 µM 9% | [13]; at 100.0 µM 68% | [14]; at 1.2 µM -2% | [14]; at 3.7 µM -1% | [14]; at 11.0 µM 6% | [14]; at 33.0 µM 9% | [14]; at 100.0 µM 31% | [15]; [17] 7% | [15]; [18] 19% | [15]; at 50.0 µM 27.8% | [16]; at 1.2 µM -2% | [16]; at 3.7 µM -2% | [16]; at 11.0 µM 3% | [16]; at 33.0 µM 12% | [16]; at 100.0 µM 58%
active: [1]; at 33.0 µM 87% | [1]; at 100.0 µM 95% | [3]; at 33.0 µM 88% | [3]; at 100.0 µM 91% | [5]; at 11.0 µM 72% | [5]; at 33.0 µM 89% | [5]; [18] 87% | [5]; at 50.0 µM 95% | [5]; at 100.0 µM 93%

CCCCN1C(=O)N(c2ccc(OCC)cc2)C2N(CCCC)C1C(C)(C)C2(C)C (stereo unspecified)
active: [1]; at 100.0 µM 86% | [5]; at 100.0 µM 84% | [7]; at 100.0 µM 72% | [8]; [18] 82% | [12]; at 100.0 µM 91% | [13]; at 100.0 µM 79% | [14]; at 100.0 µM 95% | [15]; [18] 84% | [16]; at 33.0 µM 74% | [16]; at 100.0 µM 93%
inactive: [1]; at 1.2 µM -6% | [1]; at 3.7 µM -13% | [1]; at 11.0 µM 3% | [1]; at 33.0 µM 30% | [2]; at 1.2 µM -3% | [2]; at 3.7 µM 3% | [2]; at 11.0 µM 9% | [2]; at 33.0 µM 19% | [2]; at 100.0 µM 52% | [3]; at 1.2 µM -7% | [3]; at 3.7 µM -6% | [3]; at 11.0 µM 7% | [3]; at 33.0 µM 19% | [3]; at 100.0 µM 30% | [4]; at 1.2 µM -4% | [4]; at 3.7 µM -7% | [4]; at 11.0 µM -6% | [4]; at 33.0 µM -7% | [4]; at 100.0 µM 5% | [5]; at 1.2 µM -17% | [5]; at 3.7 µM -18% | [5]; [17] 0% | [5]; at 11.0 µM 9% | [5]; at 33.0 µM 35% | [5]; [18] 50% | [5]; at 50.0 µM 49.6% | [6]; at 1.2 µM -5% | [6]; at 3.7 µM -4% | [6]; [17] 4% | [6]; at 11.0 µM -5% | [6]; at 33.0 µM -5% | [6]; [18] 62% | [6]; at 50.0 µM 19.9% | [6]; at 100.0 µM 22% | [7]; at 1.2 µM -1% | [7]; at 3.7 µM -6% | [7]; at 11.0 µM -6% | [7]; at 33.0 µM 15% | [8]; [17] 12% | [8]; at 50.0 µM 65.3% | [9]; at 1.2 µM -10% | [9]; at 3.7 µM -9% | [9]; at 11.0 µM -10% | [9]; at 33.0 µM -10% | [9]; at 100.0 µM 0% | [10]; [17] -3% | [10]; [18] 13% | [10]; at 50.0 µM 21.1% | [11]; at 1.2 µM -9% | [11]; at 3.7 µM -7% | [11]; [17] -2% | [11]; at 11.0 µM -12% | [11]; at 33.0 µM -11% | [11]; [18] 24% | [11]; at 50.0 µM 27.9% | [11]; at 100.0 µM 25% | [12]; at 1.2 µM -3% | [12]; at 3.7 µM 4% | [12]; at 11.0 µM 12% | [12]; at 33.0 µM 26% | [13]; at 1.2 µM -6% | [13]; at 3.7 µM -11% | [13]; at 11.0 µM -9% | [13]; at 33.0 µM -3% | [14]; at 1.2 µM -2% | [14]; at 3.7 µM -2% | [14]; at 11.0 µM 20% | [14]; at 33.0 µM 57% | [15]; [17] 13% | [15]; at 50.0 µM 54.1% | [16]; at 1.2 µM -7% | [16]; at 3.7 µM 0% | [16]; at 11.0 µM 27%

Cc1c(C2=C(Br)C(=O)N(C)C2=O)c(=O)n(C)c(=O)n1C
inactive: [1]; at 1.2 µM 11% | [1]; at 3.7 µM 26% | [1]; at 11.0 µM 51% | [1]; at 33.0 µM 67% | [2]; at 1.2 µM 4% | [2]; at 3.7 µM 13% | [2]; at 11.0 µM 23% | [2]; at 33.0 µM 35% | [3]; at 1.2 µM 0% | [3]; at 3.7 µM -2% | [3]; at 11.0 µM -2% | [3]; at 33.0 µM 1% | [3]; at 100.0 µM 3% | [4]; at 1.2 µM -1% | [4]; at 3.7 µM 0% | [4]; at 11.0 µM 8% | [4]; at 33.0 µM 23% | [5]; at 1.2 µM 6% | [5]; at 3.7 µM 15% | [5]; [17] 10% | [5]; at 11.0 µM 46% | [5]; [18] 55% | [6]; at 1.2 µM 7% | [6]; at 3.7 µM 15%
active: [1]; at 100.0 µM 87% | [2]; at 100.0 µM 73% | [4]; at 100.0 µM 91% | [5]; at 33.0 µM 78% | [5]; at 50.0 µM 81.9% | [5]; at 100.0 µM 91%

Source: PubChem BioAssay (NCI)
